Bioassay records: PubChem, several laboratories
Only some compounds are listed: those with a hit (about 3.1% of all), similar ones and a draw of the others.
Mtb FBA inh: Mtb fructose-bisphosphate aldolase inhibition. hit rate 2.3% among 360,000. purified M. tuberculosis FBA, fluorescence read-out. AID 588726. inhibition, % at 1 µM; in the data active = inhibition above about 27%;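 note: 0% = vehicle and 100% = reference inhibitor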
Target sequence (P9WQA3 whole entry, looked up): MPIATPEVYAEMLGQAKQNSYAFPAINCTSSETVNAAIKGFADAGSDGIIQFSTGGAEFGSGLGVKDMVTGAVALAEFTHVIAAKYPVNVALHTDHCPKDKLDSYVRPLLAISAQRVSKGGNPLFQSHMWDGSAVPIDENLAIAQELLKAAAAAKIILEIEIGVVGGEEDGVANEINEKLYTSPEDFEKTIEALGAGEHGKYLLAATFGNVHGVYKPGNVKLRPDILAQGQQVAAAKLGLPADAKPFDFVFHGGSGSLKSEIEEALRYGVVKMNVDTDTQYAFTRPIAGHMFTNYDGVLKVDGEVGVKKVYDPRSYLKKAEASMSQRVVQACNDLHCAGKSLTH
FadD28 binding: blocks FadD28 binding to the bisubstrate probe | fluorescence polarization | inhibition, % at 12.5 µM | hit rate 0.22% among 360,000; in the data active = inhibition above about 8.5%, passing the limit was not always enough; inconclusive = no clear call, values can overlap the other calls
GDH-TPI counter: inhibits GDH-TPI coupling enzymes, artifact for Mtb FBA screen; GDH-TPI coupled enzyme counterscreen, NADH absorbance; inhibition, % at 4.8 µM; hit rate 1.2% among 360,000; AID 588335; in the data active = inhibition above about 30%;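 note: 0% = DMSO wells and 100% = wells lacking the enzyme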
SARS 3CLpro inh: SARS-CoV 3CLpro protease inhibition | P0C6X7 | recombinant SARS-CoV 3CLpro, quenched FRET peptide cleavage | inhibition, % at 6 µM | hit rate 0.14% among 290,000; in the data active = inhibition above about 12%
Mtb BioA inh: inhibitors of Mycobacterium tuberculosis BioA enzyme. purified M. tuberculosis BioA enzyme, plate reader. inhibition, % at 9.99 µM. hit rate 0.096% among 360,000. AID 602481; in the data active = inhibition above about 40%; inconclusive = no clear call, values can overlap the other calls
The depositor's hits bear a star; ? = inconclusive; nt = no result shown; + = active, no number.

SMILES | Mtb FBA inh | FadD28 binding | GDH-TPI counter | SARS 3CLpro inh | Mtb BioA inh
CC(C(=O)N(C)C1CCS(=O)(=O)C1)N1C(=O)/C(=C/c2ccco2)SC1=S (configuration not stated) | 0 | 1 | 10 | 3 | 4
C[C@H](CO)N1C[C@H](C)[C@H](CN(C)Cc2ccccc2)Oc2cc(-c3ccccc3)ccc2S1(=O)=O | nt | nt | nt | nt | 1
COc1ccc(OC)c2sc(N(CCN(C)C)C(=O)/C=C/c3cccs3)nc12 | 4 | 0 | 33* | 1 | -3
Cc1ccc(S(=O)(=O)N(C)C[C@@H]2Oc3ccc(NS(=O)(=O)c4cccs4)cc3C(=O)N([C@H](C)CO)C[C@H]2C)cc1 | nt | nt | nt | nt | 1
O=C(Nc1ccc2c(c1)OCCO2)c1cnc2n(c1=O)CCS2 | -1 | 0 | 31* | -7 | -2
O=C(Cc1ccccn1)NCC[C@H]1CC[C@@H](NC(=O)CN2CCOCC2)[C@H](CO)O1 | nt | nt | nt | nt | -3
CC(C)NC(=O)N(C)C[C@@H]1Oc2cc(-c3ccncc3)ccc2S(=O)(=O)N([C@H](C)CO)C[C@H]1C | nt | nt | nt | nt | 0
O=c1c(-c2ccccc2)c(O)c2c(n1-c1ccccc1)CCCC2 | 3 | -2 | -4 | 1 | nt
C[C@H]1CN([C@@H](C)CO)C(=O)c2ccccc2-c2ccccc2CO[C@@H]1CN(C)C(=O)Nc1cccc(C(F)(F)F)c1 | nt | nt | nt | nt | 0
Cc1ccc(NC(=O)CN2C(=O)N/C(=C/c3cccn3-c3ccc(C(=O)O)cc3)C2=O)cc1 | 0 | 18* | 22 | 4 | nt
COc1ccc(S(=O)(=O)n2nc(-c3cc(OC)c(OC)c(OC)c3)cc2N)cc1OC | 2 | -2 | -2 | 0 | 2
CCOC(=O)c1sc(=S)n(-c2ccccc2)c1C | 2 | -1 | 34* | -4 | -3
CCOC(=O)c1c(NC(=O)c2c(N)n(CCCOC)c3nc4ccccc4nc23)sc2c1CCCC2 | -3 | -3 | 1 | -3 | 0
O=C(Oc1ccc2c(=O)c(Oc3ccc4ccccc4c3)coc2c1)c1cncc(Br)c1 | 30* | -4 | 3 | -2 | 0
Cc1cc(N2CCN(C)CC2)nc2ccc(NC(=S)N3CCN(c4ccc(F)cc4)CC3)cc12 | 9 | -3 | -3 | -1 | -1
Cc1ccc(S(=O)(=O)Nc2ccc3c(c2)CC(=O)N([C@@H](C)CO)C[C@H](C)[C@@H](CN(C)S(=O)(=O)c2ccc(Cl)cc2)O3)cc1 | nt | nt | nt | nt | 0
C[C@@H]1CN([C@H](C)CO)C(=O)c2cc(NC(=O)NC3CCCCC3)ccc2O[C@@H](C)CCCCO[C@H]1CN(C)C(=O)NC1CCCCC1 | nt | nt | nt | nt | 0
O=C(c1cccs1)N1CCN(c2ccc([N+](=O)[O-])cc2F)CC1 | -3 | -1 | 7 | -5 | -2
O=C(O)CCCN1C(=O)/C(=C/c2ccncc2)SC1=S | -4 | -3 | 38* | 6 | -1
Cc1nn(-c2ccccc2)c2sc(-c3nnc(SCC(=O)O)o3)cc12 | 101* | -15 | 17 | 3 | 1
CCn1c2ccccc2c2cc(/C=N/NC(=O)c3ccccc3C)ccc21 | 5 | -1 | 35* | -3 | -1
COc1cc(OC)cc(-c2c(C#Cc3ccsc3)c3cc(-c4cccc5[nH]ccc45)ccc3n2C)c1 | 21 | -3 | 20 | nt | -1
Cn1c(-c2ccc(C=O)s2)nc2ccccc21 | 19 | -1 | 21 | -4 | nt
BrC(=C\c1ccccc1)/C=N/Nc1nc(N2CCOCC2)nc(N2CCOCC2)n1 | -1 | -1 | 31* | 3 | nt
CC(C)NC(=O)Nc1ccc2c(c1)C(=O)N(C)[C@H]1CC[C@@H](CC(=O)NC3CCCCC3)O[C@H]1CO2 | nt | nt | nt | nt | 9
SMILES | Mtb FBA inh | FadD28 binding | GDH-TPI counter | SARS 3CLpro inh | Mtb BioA inh
C[C@H](CO)N1C[C@H](C)[C@H](CN(C)C(=O)NC2CCCCC2)Oc2ccc(NC(=O)Nc3ccccc3)cc2C1=O | nt | nt | nt | nt | 1
O=c1c2ccccc2c(-c2n[nH]c(=S)o2)nn1Cc1ccccc1 | 0 | 1 | 9 | 2 | nt
COc1cccc(/C=N/Nc2ncnc3scc(-c4ccccc4)c23)c1OC | 5 | -6 | 41* | 4 | -2
CCOC(=O)C1CCCN(C(=O)C2c3ccccc3Oc3ccccc32)C1 (configuration not stated) | 7 | 10* | 10 | 1 | nt
C[C@H](O)C#Cc1cnc2c(c1)C(=O)N([C@H](C)CO)C[C@@H](C)[C@H](CN(C)Cc1ccccn1)O2 | nt | nt | nt | nt | -1
CCCCOc1[nH]c2nc(-c3ccco3)n(Cc3ccco3)c(=N)c2c1C#N | 8 | 11* | 14 | -4 | nt
COc1ccc(C2NC(=O)NC(C)=C2[N+](=O)[O-])cc1OC (configuration not stated) | 0 | 0 | 37* | -2 | nt
NC(=O)c1ccc(NC(=O)C#Cc2ccccc2)cc1 | 1 | 1 | 9 | -7 | -2
Cc1nc2nc(-c3ccc(Cl)cc3)cn2nc1C | 142* | -2 | -5 | -4 | nt
O=C(N/N=C/c1c(O)ccc2ccccc12)c1cccnc1 | -6 | -5 | 6 | 12 | -1
CCCNC(=O)N1[C@H](CO)[C@H](c2ccccc2)[C@@H]1CNC(=O)c1ccc(F)cc1 | nt | nt | nt | nt | 5
C#CCn1c2ccccc2c(=O)n1C(C)C | 121* | 1 | nt | nt | -3
COCCOC(=O)c1c(N)n(Cc2ccccc2)c2nc3ccccc3nc12 | + | -11 | 6 | 0 | 0
COc1ccc(N2CCN(C(=O)COC(=O)c3cccc(OC)c3O)CC2)cc1 | -2 | -2 | 9 | nt | 0
COc1cc(C2C(C(=O)N3CCOCC3)=C(C)NC3=C2C(=O)CCC3)ccc1OC(C)=O (configuration not stated) | 12 | -2 | 17 | 0 | -2
COC(=O)CSc1nc2sc3c(c2c(=O)n1-c1ccc(OC)cc1)CCN(C)C3 | 4 | -4 | 20 | -4 | 14
O=C(CN1CCCC1)NCC(=O)Nc1ccc(F)cc1 | + | 0 | 11 | -2 | 2
Cc1c(N2C(=O)/C(=C/c3ccccc3)SC2=S)c(=O)n(-c2ccccc2)n1C | 0 | 0 | 38* | 7 | 2
O=C(N/N=C/c1ccc(O)c(O)c1O)/C(=C/c1ccc([N+](=O)[O-])cc1)NC(=O)c1ccccc1 | -10 | 1 | 37* | -4 | 1
CC(/C=N/NC(=O)c1nnn(-c2nonc2N)c1CN(C)C)=C\c1ccco1 | 2 | 0 | 35* | 0 | 9
COc1ccccc1S(=O)(=O)N[C@H]1CC[C@@H](CC(=O)NCc2cccc(F)c2)O[C@@H]1CO | nt | nt | nt | nt | -2
COc1cccc(C2C3=C(CC(C)(C)CC3=O)Nc3cc4c(cc32)OCO4)c1 (configuration not stated) | 15 | 4 | 25 | -1 | 0
N#Cc1nc(-c2ccc(F)cc2)oc1N1CCC(C(N)=O)CC1 | + | -1 | 19 | 1 | -1
Cc1oc2c(CN3CCCC3)c(O)ccc2c(=O)c1Oc1ccccc1Br | + | -3 | 24 | -2 | nt
